# Results filed as inconclusive are left out. Values without a mark were called inactive. Active and inactive are the calls of the source. Calls follow the shape of the dose curve; as a rule, active = well fitted inhibition curve with a large enough effect; inconclusive = small, poorly fitted or top-dose-only effect; inactive = flat fitted curve, though single readings scatter.
# Target: Glutathione peroxidase 1 (Homo sapiens) (UniProt P07203)
# Assay: Primary qHTS Assay for Inhibitors of Recombinant Selenoprotein Glutathione Peroxidase 1 (GPX1) (AID 1845191)
# Details: recombinant GPX1, GR-coupled NADPH fluorescence, 15 min; series mostly up to 48.8 µM; activity, negative = inhibition: at the top concentration
# How it was run: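 Recombinant GPX1 (10 nM final) was preincubated with compound for 30 min at room temperature, then reacted with 1 mM GSH, 0.5 mM CHP, 0.5 mM NADPH and 100 nM glutathione reductase; NADPH fluorescence (340/450 nm) was read at 0 and 15 min.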
# % is scaled to controls: 0 for no effect and ±100 for the full control effect.
# Also: nearly all actives have a fitted effect of over 65% in size.
# Sequence of Glutathione peroxidase 1 (Homo sapiens) (P07203 whole entry, looked up): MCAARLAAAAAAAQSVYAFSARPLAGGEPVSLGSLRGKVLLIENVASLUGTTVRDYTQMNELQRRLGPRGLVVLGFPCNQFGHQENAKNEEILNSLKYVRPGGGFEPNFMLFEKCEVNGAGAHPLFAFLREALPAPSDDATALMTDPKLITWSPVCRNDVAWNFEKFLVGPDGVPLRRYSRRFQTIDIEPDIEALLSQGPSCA
Compound,outcome,"activity, negative = inhibition",Potency
C[C@H]1[C@H](C)CC[C@]2(C(=O)O)CC[C@]3(C)C(=CC[C@@H]4[C@@]5(C)C[C@@H](O)[C@H](O)[C@@](C)(CO)[C@@H]5CC[C@]43C)[C@H]12,inactive,–,–
Nc1ncnc2c1ncn2[C@@H]1O[C@H](COP(=O)(O)OP(=O)(O)OP(=O)(O)O)[C@@H](O)[C@H]1O,inactive [at 0.4 µM],–,–
CN1Cc2c(N)cccc2C(c2ccccc2)C1 (stereo not given),–,2.19%,–
CC[C@@H](C(=O)[C@@H](C)[C@@H](O)[C@H](C)CCc1ccc(C)c(O)c1C(=O)O)[C@H]1O[C@](CC)([C@H]2CC[C@](O)(CC)[C@H](C)O2)C[C@@H]1C,–,-31.6%,–
OC[C@H]1O[C@@H](n2cnc3c2NC=NC[C@H]3O)C[C@@H]1O,–,–,inactive
CC(C)N=c1cc2n(-c3ccc(Cl)cc3)c3ccccc3nc-2cc1Nc1ccc(Cl)cc1,–,-4.76%,–
CCOC(=O)O[C@]1(C(=O)COC(=O)CC)CC[C@H]2[C@@H]3CCC4=CC(=O)C=C[C@]4(C)[C@H]3[C@@H](O)C[C@@]21C,–,-32.6%,–
COC(=O)[C@H]1[C@H]2C[C@@H]3c4[nH]c5ccccc5c4CCN3C[C@H]2C[C@@H](OC(=O)c2cc(OC)c(OC)c(OC)c2)[C@@H]1OC,–,-24.2%,–
CC(Cc1ccc(O)c(O)c1)C(C)Cc1ccc(O)c(O)c1 (stereo not given),–,-13.2%,–
CC[N+](CC)(CC)CCC(O)(c1ccccc1)C1CCCCC1 (stereo not given),inactive,–,–
CC[C@@H](C(=O)O)[C@@H]1O[C@@H]([C@@H](C)[C@H](O)[C@H](C)C(=O)[C@H](CC)[C@H]2O[C@]3(C=C[C@@H](O)[C@]4(CC[C@@](C)([C@H]5CC[C@](O)(CC)[C@H](C)O5)O4)O3)[C@H](C)C[C@@H]2C)[C@@H](C)C[C@@H]1C,–,-29.6%,–
CCCCCCCCCCCC[n+]1ccc2ccccc2c1,–,-15.1%,–
CC1=C(/C=C/C(C)=C/C=C/C(C)=C/C=C/C=C(C)/C=C/C=C(C)/C=C/C2=C(C)CCCC2(C)C)C(C)(C)CCC1,inactive,–,–
CC(=O)Oc1c(C)cc(OCC(O)CNC(C)C)c(C)c1C (stereo not given),inactive [at 98.3 µM],–,–
Cc1cc(/C=C/c2ccc3cc(N(C)C)ccc3[n+]2C)c(C)n1-c1ccccc1,–,-26%,–
C[C@H](CCC(=O)O)[C@H]1CC[C@H]2[C@@H]3[C@H](O)C[C@@H]4C[C@H](O)CC[C@]4(C)[C@H]3CC[C@]12C,inactive,–,–
COCC(=O)Nc1cc(Sc2ccccc2)ccc1N=C(NC(=O)OC)NC(=O)OC,–,-20.1%,–
CC1=CCC(C(C)(C)O)CC1 (stereo not given),inactive [at 98.3 µM],–,–

Compound,outcome,"activity, negative = inhibition",Potency
CCCCCCCC(=O)O,inactive,–,–
O=CCCCC=O,inactive,–,–
CC(=O)N(CC(C)C(=O)O)c1c(I)cc(I)c(N)c1I (stereo not given),–,-19.3%,–
COC(=O)CCC(=O)CN,–,2.96%,–
CC1=C(/C=C/C(C)=C/C=C/C(C)=C/CO)C(C)(C)CCC1,–,-11.6%,–
C=C1CC[C@@H]2[C@](C)(CO)[C@H](O)CC[C@@]2(C)[C@@H]1C/C=C1/C(=O)OC[C@H]1O,–,3.34%,–
CCOc1ccc2c(c1)C(C)=CC(C)(C)N2,–,-5.83% [at 98.3 µM],–
NCc1ccc(OCCCc2sc(-c3ccc4c(c3)/C(=N/Nc3nc5ccccc5s3)CCC4)nc2C(=O)O)cc1,–,1.71%,–
CCCCC(CC)COC(=O)CC(C(=O)OCC(CC)CCCC)S(=O)(=O)O (stereo not given),–,-4.78%,–
CC[N+](C)(C)Cc1ccccc1Br,–,-7.53%,–
Clc1cc(Cl)c(OCC#CI)cc1Cl,inactive,–,–
CC1(C)S[C@@H]2[C@H](NC(=O)C(C(=O)O)c3ccsc3)C(=O)N2[C@H]1C(=O)O (stereo not given in full),inactive,–,–
CCCCC(=O)OCC(=O)[C@]1(O)Cc2c(O)c3c(c(O)c2[C@@H](O[C@H]2C[C@H](NC(=O)C(F)(F)F)[C@H](O)[C@H](C)O2)C1)C(=O)c1c(OC)cccc1C3=O,–,–,inactive
CC(=O)Oc1cc(C)c(OC(C)=O)c2ccccc12,inactive [at 98.3 µM],–,–
CC(=O)OC(C)OC(=O)C(C)c1ccc(-c2ccccc2)c(F)c1 (stereo not given),inactive,–,–
CC(C)(C)C(=O)OCOC(=O)[C@@H]1N2C(=O)[C@@H](N=CN3CCCCCC3)[C@H]2SC1(C)C,inactive,–,–
CO[C@H](C(=O)[C@@H](O)[C@@H](C)O)C1Cc2cc3cc(O[C@H]4C[C@@H](O[C@H]5C[C@@H](O)[C@H](O)[C@@H](C)O5)[C@@H](O)[C@@H](C)O4)c(C)c(O)c3c(O)c2C(=O)[C@H]1O[C@H]1C[C@@H](O[C@H]2C[C@@H](O[C@H]3C[C@](C)(O)[C@H](O)[C@@H](C)O3)[C@H](O)[C@@H](C)O2)[C@H](O)[C@@H](C)O1 (stereo not given in full),–,4.52%,–
O=C(O)c1cc(O)c2c(c1)[O][Bi][O]2,inactive [at 0.4 µM],–,–

# Target: Phospholipid hydroperoxide glutathione peroxidase GPX4 (Homo sapiens) (UniProt P36969)
# Assay: Primary qHTS Assay for Inhibitors of Recombinant Selenoprotein Glutathione Peroxidase 4 (GPX4) (AID 1845192); also: potency is read from the fitted curve at half-maximal effect
# Details: recombinant GPX4, GR-coupled NADPH fluorescence, 15 min; series mostly up to 50 µM; activity change, negative = inhibition: at the top concentration
# How it was run: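 GR-coupled readout: 100 nM GR, 1 mM GSH, 0.5 mM NADPH; NADPH fluorescence (ex 340/em 450 nm) read at t=0 and after 15 min RT. GPX4 200 nM, preincubated 30 min with compound; substrate 0.5 mM CHP.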
# Sequence of Phospholipid hydroperoxide glutathione peroxidase GPX4 (Homo sapiens) (P36969 whole entry, looked up): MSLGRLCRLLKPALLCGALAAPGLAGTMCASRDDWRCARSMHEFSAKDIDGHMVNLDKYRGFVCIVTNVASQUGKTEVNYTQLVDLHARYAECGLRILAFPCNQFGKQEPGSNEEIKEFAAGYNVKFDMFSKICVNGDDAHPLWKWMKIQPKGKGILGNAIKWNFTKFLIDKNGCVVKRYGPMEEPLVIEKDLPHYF
Compound,"activity change, negative = inhibition",outcome,Potency
Nc1ncnc2c1ncn2[C@@H]1O[C@H](COP(=O)(O)OP(=O)(O)OP(=O)(O)O)[C@@H](O)[C@H]1O,0.0913% [at 0.409 µM],–,–
CN1Cc2c(N)cccc2C(c2ccccc2)C1 (stereo not given),–,inactive,–
CC[C@@H](C(=O)[C@@H](C)[C@@H](O)[C@H](C)CCc1ccc(C)c(O)c1C(=O)O)[C@H]1O[C@](CC)([C@H]2CC[C@](O)(CC)[C@H](C)O2)C[C@@H]1C,–,–,4.47 µM (active)
OC[C@H]1O[C@@H](n2cnc3c2NC=NC[C@H]3O)C[C@@H]1O,–,–,inactive
CC(C)N=c1cc2n(-c3ccc(Cl)cc3)c3ccccc3nc-2cc1Nc1ccc(Cl)cc1,-1.16%,–,–
COC(=O)[C@H]1[C@H]2C[C@@H]3c4[nH]c5ccccc5c4CCN3C[C@H]2C[C@@H](OC(=O)c2cc(OC)c(OC)c(OC)c2)[C@@H]1OC,–,–,17.8 µM (active)
CC(Cc1ccc(O)c(O)c1)C(C)Cc1ccc(O)c(O)c1 (stereo not given),–,–,11.2 µM (active)
CC[N+](CC)(CC)CCC(O)(c1ccccc1)C1CCCCC1 (stereo not given),3.96%,–,–
CCCCCCCCCCCC[n+]1ccc2ccccc2c1,-5.18%,–,–
CC1=C(/C=C/C(C)=C/C=C/C(C)=C/C=C/C=C(C)/C=C/C=C(C)/C=C/C2=C(C)CCCC2(C)C)C(C)(C)CCC1,-21.4%,–,–
CC(=O)Oc1c(C)cc(OCC(O)CNC(C)C)c(C)c1C (stereo not given),–,inactive [at 100 µM],–
Cc1cc(/C=C/c2ccc3cc(N(C)C)ccc3[n+]2C)c(C)n1-c1ccccc1,–,–,14.1 µM (active)
CC1=CCC(C(C)(C)O)CC1 (stereo not given),–,inactive [at 100 µM],–
CCCCCCCC(=O)O,–,inactive,–
O=CCCCC=O,–,inactive,–
CC(=O)N(CC(C)C(=O)O)c1c(I)cc(I)c(N)c1I (stereo not given),-27.5%,–,–
COC(=O)CCC(=O)CN,–,inactive,–
CC1=C(/C=C/C(C)=C/C=C/C(C)=C/CO)C(C)(C)CCC1,–,–,17.8 µM (active)
C=C1CC[C@@H]2[C@](C)(CO)[C@H](O)CC[C@@]2(C)[C@@H]1C/C=C1/C(=O)OC[C@H]1O,-18.8%,–,–
CCOc1ccc2c(c1)C(C)=CC(C)(C)N2,–,–,31.6 µM (active)
NCc1ccc(OCCCc2sc(-c3ccc4c(c3)/C(=N/Nc3nc5ccccc5s3)CCC4)nc2C(=O)O)cc1,-14.1%,–,–
CC[N+](C)(C)Cc1ccccc1Br,-12.3%,–,–
Clc1cc(Cl)c(OCC#CI)cc1Cl,-0.691%,–,–
CC1(C)S[C@@H]2[C@H](NC(=O)C(C(=O)O)c3ccsc3)C(=O)N2[C@H]1C(=O)O (stereo not given in full),–,inactive,–
CCCCC(=O)OCC(=O)[C@]1(O)Cc2c(O)c3c(c(O)c2[C@@H](O[C@H]2C[C@H](NC(=O)C(F)(F)F)[C@H](O)[C@H](C)O2)C1)C(=O)c1c(OC)cccc1C3=O,–,–,inactive
CC(=O)Oc1cc(C)c(OC(C)=O)c2ccccc12,–,inactive [at 100 µM],–
CC(=O)OC(C)OC(=O)C(C)c1ccc(-c2ccccc2)c(F)c1 (stereo not given),0.971%,–,–
CC(C)(C)C(=O)OCOC(=O)[C@@H]1N2C(=O)[C@@H](N=CN3CCCCCC3)[C@H]2SC1(C)C,–,inactive,–
O=C(O)c1cc(O)c2c(c1)[O][Bi][O]2,–,inactive [at 0.409 µM],–

# From PubChem BioAssay (NCATS)
